# Compound activity (PubChem)
# MITF inh – MITF inhibitors, primary screen, biochemical, AlphaScreen, human; inhibition, % at 2.6 µM; Microphthalmia-associated transcription factor (Homo sapiens), O75030; AlphaScreen MITF homodimerization, bead proximity signal; hit rate 0.91% among 650,000; in the data active = inhibition above about 50%;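 note: 0% = vehicle wells with protein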
# GPR151 activ – activators of human GPR151, primary screen, cell-based, PathHunter beta-arrestin, luminescence; G-protein coupled receptor 151 (Homo sapiens), Q8TDV0; PathHunter beta-arrestin GPR151 cells; activation, % at 11.2 µM; hit rate 1% among 650,000; AID 1508602, 2020; in the data active = activation above about 4.9%;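 note: 0% = median of compound wells and 100% = cells with positive control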
# Target sequence (Q8TDV0 whole entry, looked up): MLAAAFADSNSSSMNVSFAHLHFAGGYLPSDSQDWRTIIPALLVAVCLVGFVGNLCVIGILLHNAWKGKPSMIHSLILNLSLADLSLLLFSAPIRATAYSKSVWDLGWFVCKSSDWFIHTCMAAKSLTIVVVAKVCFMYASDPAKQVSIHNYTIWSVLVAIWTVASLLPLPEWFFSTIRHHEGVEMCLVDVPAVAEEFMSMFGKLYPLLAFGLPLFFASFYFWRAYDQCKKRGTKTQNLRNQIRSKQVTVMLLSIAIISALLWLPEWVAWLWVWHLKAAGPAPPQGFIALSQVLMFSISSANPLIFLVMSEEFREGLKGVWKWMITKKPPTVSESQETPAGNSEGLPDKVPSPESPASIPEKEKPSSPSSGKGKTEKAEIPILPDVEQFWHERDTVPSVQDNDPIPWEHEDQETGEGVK
# TEAD-YAP inh – TEAD-YAP interaction inhibition, primary screen, TEAD-YAP interaction inhibitor project, luminescence, HEK-TIYL cells | TEAD-Gal4/YAP UAS-luciferase luminescence | inhibition, % at 9.12 µM | hit rate 1.4% among 640,000; in the data active = inhibition above about 32%;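 note: 0% = median of test compound wells and 100% = reference inhibitor wells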
# FBW7 activator – FBW7 E3 ligase activators, primary screen, biochemical, AlphaScreen, human. F-box/WD repeat-containing protein 7 (Homo sapiens), Q969H0. AlphaScreen FBW7–phospho-cyclin E peptide binding, activator screen. normalized activity (activation), % at 26.1 µM. hit rate 0.13% among 650,000. AID 1259310, 2017; in the data active = normalized activity above about 1.9%;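 note: purified mutant Fbw7 with reduced substrate affinity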
# GPR151 confirm – GPR151 activators, triplicate retest, confirmation, cell-based, PathHunter beta-arrestin, luminescence. shares compounds with GPR151 activ. GPR151 PathHunter beta-arrestin cells, 90 min; % of EA-reagent control over plate median. activation, % at 11.2 µM. 6,700 tested, under 10 active;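 active = mean percent activation across replicates above the confirmation screen cutoff of 4.91%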
# GPR119 counter – GPR119 activators in beta-arrestin cells, counter-screen for GPR151 activator project, cell-based, PathHunter beta-arrestin, luminescence, triplicate; shares compounds with GPR151 activ; 90 min; 0 = compound-well median, 100 = enzyme-acceptor control; activation, % at 11.2 µM; hit rate 0.3% among 6,700; AID 1508611, 2020;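 active = mean percent activation in the counterscreen above 29.09%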;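 note: counterscreen on off-target GPR119 to flag nonselective hits from the GPR151 activator screen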
# * hit, by the source's call; x = no result given. Sampled rows, rich in hits. Any-hit rate of the full collection: about 3.5%.
SMILES,MITF inh,GPR151 activ,TEAD-YAP inh,FBW7 activator,GPR151 confirm,GPR119 counter
CCOC(=O)c1ccccc1NC(=O)CCC(C(=O)O)C(C)C (stereo unspecified),-4,0,-12,0,x,x
Cc1ccc(N2C(=O)/C(=C/c3ccccc3F)N=C2c2ccc(Br)cc2)cc1,5,1,12,0,x,x
COc1ccc(/C=C/C(=O)NCCCN2CCC(N(C)C3CCCCC3C)CC2)cc1 (stereo unspecified),-1,1,1,0,x,x
O=C(Nc1cccc(Cl)c1)O/N=C\c1ccncc1,-1,5.2*,-11,0,-1,2
N#CC1=C(N)Oc2n[nH]c(-c3ccccc3)c2C1c1c(F)cccc1F (stereo unspecified),8,0,1,0,x,x
Cc1ccc(C(=O)NN(c2ccccc2)c2ccccc2)cc1,12,-2,-5,0,x,x
CSc1ncccc1C(=O)OCCOc1ccc(Br)cc1,-17,6.3*,-2,0,0,-3
COc1cc(NC(=O)c2ccc(-c3ccc(C(=O)NC4CC4)cc3)s2)cc(OC)c1OC,7,5.3*,43*,0,1,4
COc1ccccc1N1CCN(C(=O)COc2cccc(C)c2C)CC1,18,0,4,0,x,x
CCCNc1nc(-c2cccs2)nc2c1ncn2-c1ccsc1,4,-1,14,0,x,x
Cc1nn(C)c(C)c1-c1nccc(NCc2nc3ccccc3[nH]2)n1,-4,5.9*,-3,0,0,-4
CCOc1cc(C)c(C(C)C)cc1S(=O)(=O)NC1CC(C)(C)NC(C)(C)C1,-4,7.9*,-4,0,0,2
CC(SCc1nc2scc(-c3ccccc3)c2c(=O)[nH]1)C(=O)O (stereo unspecified),28,-1,-5,0,x,x
Cc1ccc(S(=O)(=O)NC(C)C(=O)Nc2cccc(C(F)(F)F)c2)cc1 (stereo unspecified),7,6.0*,14,0,0,0
CN(C)c1cccc(Nc2nc(Nc3ccc4c(c3)OCO4)c3ncn(-c4ccsc4)c3n2)c1,7,5.0*,-34,0,-1,-13
Cc1cc(C)cc(N2C(=O)CS(=O)(=O)C2c2cccc(Br)c2)c1 (stereo unspecified),-2,0,8,0,x,x
Clc1nc(NCc2nc3ccccc3[nH]2)c2ncn(-c3ccccc3)c2n1,-8,2,3,0,x,x
COc1ccc(C2C(C#N)=C(N)N(N(C)C)C3=C2C(=O)CCC3)cc1 (stereo unspecified),-4,2,11,0,x,x
CC(NC(=O)c1ccc(N(Cc2ccccc2)S(C)(=O)=O)cc1)c1ccccc1 (stereo unspecified),-1,1,0,0,x,x
c1ccc(Nc2nc(Nc3ccc4c(c3)OCO4)c3[nH]cnc3n2)cc1,6,3,19,0,x,x
CCOC(=O)COn1c(=O)c(-c2ccc(Oc3ccccc3)cc2)[n+]([O-])c2ccccc21,-10,5.3*,-12,0,0,-6
CC1CCC2(CC1)NC(=O)N(CN1CCN(C/C=C/c3ccccc3)CC1)C2=O (stereo unspecified),-9,1,5,0,x,x
COc1ccc(C2C(C(C)=O)=C(O)C(=O)N2CCO)c(OC)c1 (stereo unspecified),-7,0,-2,0,x,x
CN1CCN(CCCN2c3ccccc3Sc3ccc(S(=O)(=O)N(C)C)cc32)CC1,-5,5.4*,x,0,-1,-7
COC(=O)CSc1nnc(CNC(=O)c2cccc(F)c2)n1C,-3,5.2*,-27,1,0,4
SMILES,MITF inh,GPR151 activ,TEAD-YAP inh,FBW7 activator,GPR151 confirm,GPR119 counter
O=C(Nc1ccc(-c2cn[nH]c2)cc1)OCCc1ccccc1,2,5.0*,-28,0,1,8
O=C(COC(=O)c1cc([N+](=O)[O-])ccc1NCCO)Nc1ccc(F)cc1F,-1,5.6*,-17,0,0,-5
Cc1ccc(CC(=O)O/N=C(\N)Cc2cccc3ccccc23)cc1,7,5.5*,10,0,0,-4
COC(=O)CNc1ccc(C(O)(C(=O)OC)C(F)(F)F)cc1 (stereo unspecified),5,0,-8,0,x,x
CCOC(=O)C1=C(C)N=c2s/c(=C/c3ccc(-c4ccc(Br)cc4)o3)c(=O)n2C1c1ccc(N(C)C)cc1 (stereo unspecified),-8,5.5*,6,0,0,-3
CCOc1ccc(CC(=O)NCCc2c(C)[nH]c3c(C)ccc(F)c23)cc1OCC,2,6.5*,-3,0,-1,-12
CCOc1cc(NC(=O)C2CCCO2)c(OCC)cc1NC(C)=O (stereo unspecified),20,15*,-8,0,1,10
CCc1cc(OCCCN2CCNCC2)ccc1Cl,4,1,-5,0,x,x
COc1ccccc1CNC(=O)c1nnn(Cc2ccccc2)c1N,-4,14*,-6,0,-1,-11
N[C@H](Cc1ccc(Cl)cc1)c1nc2ncc(-c3ccncc3)cc2[nH]1,14,-1,21,-1,x,x
COC(=O)c1cc(-c2ccccc2)n(CC(=O)O)c1C,-7,5.5*,-26,0,-1,-9
CCSc1nnc(NC(=O)CC23CC4CC(CC(Br)(C4)C2)C3)s1,4,0,-11,0,x,x
Nc1ncc(Br)cc1S(=O)(=O)N1CCN(C2CCCCC2)CC1,4,13*,4,0,1,10
O=C(CCc1nnc(-c2ccccc2)o1)NCc1nc2ccccc2s1,-1,-1,-4,0,x,x
COc1ccc(OC)c(C2C(C#N)=C(N)Oc3c2c(=O)[nH]c2ccccc32)c1 (stereo unspecified),1,0,-5,0,x,x
Cc1ccc(Nc2c(-c3ccc(N4CCOCC4)cc3)nc3c[n+](CC(N)=O)ccn23)cc1,15,5.1*,-11,0,0,1
O=C(NC1CCS(=O)(=O)C1)/C(=C/c1cn(-c2ccccc2)nc1-c1cccs1)NC(=O)c1ccccc1 (stereo unspecified),-7,5.8*,16,0,2,15
Cc1cc(C(C)(C)C)ccc1OCCCNCCN,10,4,1,0,x,x
COc1ccc(-n2nnc3c(N4CCN(C(=O)Cc5ccc(Cl)cc5)CC4)ncnc32)cc1,1,5.5*,0,0,0,-3
CN(C)S(=O)(=O)c1ccc(-c2cn3ccccc3n2)cc1,-1,-2,-7,0,x,x
COc1cc(/C=C2/C(=O)NN(c3ccccc3)C2=O)c([N+](=O)[O-])cc1OC,4,-1,3,0,x,x
